{"source": "PubChem BioAssay AID493185", "about": "(National Center for Advancing Translational Sciences (NCATS), 2011)", "note": "The source made the active and inactive calls. The call rests on the fitted dose curve; in most records, active means well fitted activation curve with a large enough effect; inconclusive means small, poorly fitted or top-dose-only effect; inactive means no such curve, though single readings can be large or run the other way.", "data": [{"assay": "Counterscreen for Identifying a Potential Treatment of Ataxia-Telangiectasia: Hit Validation; further: potency means the concentration at half of the fitted maximal effect; on activation: 0% is about no effect", "conditions": "cell-free AlphaLISA/AlphaScreen artifact counterscreen, PBS only, no cells; series mostly up to 76.9 µM; activation: at the top concentration", "outline": "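Without cells, compounds at up to 76.7 uM final were combined with premixed anti-pKAP1/anti-KAP1 AlphaLISA bead reagents, protease inhibitors and lysis buffer; signal read after 6 hr at 25C to flag assay-platform artifacts.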", "values": [{"molecule": "OC(COC(c1ccc(F)cc1)c1ccc(F)cc1)CN1CCCC1", "note": "(configuration not stated)", "activation": "13.1% (inactive)"}, {"molecule": "CCOC(=O)c1[nH]c(COC(=O)c2ccccc2NC(=O)c2ccco2)c(C(=O)OCC)c1C", "activation": "-6.56% (inactive)"}, {"molecule": "COc1ccc(-c2nc3n(c2C)Cc2ccccc2-3)cc1", "Potency": "32.8 µM (active)"}, {"molecule": "CCOc1ccc(NC2=CC(=O)CCC2)cc1", "activation": "-2.46% (inactive)"}, {"molecule": "CCC(C)N1C(=S)SC(C)(C)C1N(O)C(=O)NC1CCCCC1", "note": "(configuration not stated)", "activation": "-10.8% (inactive)"}, {"molecule": "CNC(=O)c1ccc(-c2sc3nc(N4CCOCC4)c4c(c3c2N)CC(C)(C)OC4)o1", "Potency": "46.3 µM (active)"}, {"molecule": "CC(C)(CN1CCN(c2ccccc2)CC1)NS(=O)(=O)c1ccccc1", "activation": "-7.38% (inactive)"}, {"molecule": "CCOC(=O)CN(C(=O)CSc1nnc(COc2ccc(OC)cc2)n1CC)c1ccccc1", "activation": "0% (inactive)"}, {"molecule": "O=C(O)CCCC(=O)N1N=C(c2ccccc2)CC1c1cccs1", "note": "(configuration not stated)", "activation": "-21.8% (inactive)"}, {"molecule": "CC(=O)c1ccc([N+](=O)[O-])c(CS(=O)(=O)c2ccc(Cl)cc2)c1", "activation": "-4.51% (inactive)"}, {"molecule": "O=C(CNCc1cccs1)Nc1cc(S(=O)(=O)N2CCCC2)ccc1Cl", "activation": "10.5% (inactive)"}, {"molecule": "CCn1c(=NC(=O)CN2C(=O)CCC2=O)sc2c(OC)ccc(OC)c21", "activation": "-5.74% (inactive)"}, {"molecule": "CCC(Oc1ccccc1)C(=O)N(C)CC(=O)N(CC(C)C)c1c(N)n(CC(C)C)c(=O)[nH]c1=O", "note": "(configuration not stated)", "activation": "12.8% (inactive)"}, {"molecule": "CCOC(=O)N1CCC(NC(=O)C2CCN(S(=O)(=O)c3cccc4cccnc34)CC2)CC1", "activation": "-3.28% (inactive)"}, {"molecule": "Cc1ccc(NC(=O)CSc2nnc([C@H](C)NC(=O)OC(C)(C)C)o2)c(C)c1", "activation": "44.6% (inactive)"}, {"molecule": "COc1ccc(Cl)cc1NC(=O)C[n+]1cccc(C)c1", "activation": "9.02% (inactive)"}, {"molecule": "O=[N+]([O-])c1ccc(F)cc1F", "activation": "-4.1% (inactive)"}]}]}
